The values below come from paper PMC10726135, “HNF4α isoforms regulate the circadian balance between carbohydrate and lipid metabolism in the liver”.

In all, about 18,000 sequences were measured (“log2 normalized intensity”: median about 0.39, highest 2% from about 6.6 on). The sample holds the highest values, similar sequences and a random draw of the others, so the mix is not that of the screen.

The test addresses T1, HNF4alpha2 (COS-7 nuclear extract) (Homo sapiens, UniProt P41235 1-474).
T1 sequence: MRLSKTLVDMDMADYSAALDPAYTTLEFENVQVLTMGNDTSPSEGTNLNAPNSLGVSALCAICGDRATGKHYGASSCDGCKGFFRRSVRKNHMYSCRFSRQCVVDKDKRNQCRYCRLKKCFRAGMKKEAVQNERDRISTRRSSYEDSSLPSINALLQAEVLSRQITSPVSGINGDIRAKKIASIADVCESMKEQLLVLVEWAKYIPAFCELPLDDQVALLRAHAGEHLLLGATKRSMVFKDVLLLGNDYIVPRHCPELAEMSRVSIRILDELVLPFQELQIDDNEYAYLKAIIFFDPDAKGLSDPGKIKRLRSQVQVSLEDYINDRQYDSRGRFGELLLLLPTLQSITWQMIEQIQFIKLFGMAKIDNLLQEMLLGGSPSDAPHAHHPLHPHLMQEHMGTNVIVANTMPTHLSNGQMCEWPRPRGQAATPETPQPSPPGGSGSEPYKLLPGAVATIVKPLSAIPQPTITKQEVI
The test is described as follows: protein-binding microarray; COS-7 nuclear extract on double-stranded Agilent 4x180k PBM; binding buffer, salt, pH and temperature not given in the material; high values mean tight binding. As to conditions: chain copies: 2; label: 3' end of strand 1 on the slide; dsDNA, one strand shown. A digest of the protocol:
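A human HNF4α isoform was expressed in COS-7 cells by transient CaPO4 transfection, and nuclear extracts were prepared. These were applied to a custom Agilent SurePrint G3 4x180k array carrying ~44,000 test sequences in quadruplicate as double-stranded ~60-nt oligonucleotides, and an Agilent G2565CA scanner imaged bound HNF4α at 2-µm resolution. The background-corrected, normalized gProcessedSignal from Agilent software was used as the binding signal.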
Consider “GATGTTCGTTTGGATCGCTTGGCTCAGGCCGCCTAGGGAGATTAGAGTATCGGTCGA”, for which the binding signal is -0.819 log2 normalized intensity.

For “GGACTTTGGCCCTCAGCCCAATGTGGTAGGGCCTAGGGAGATTAGAGTATCGGTCGA”, the binding signal turned out to be 5.47 log2 normalized intensity.

“CGACCTCCCCGTCACCCTCCCCGCCACCCCGCCTAGGGAGATTAGAGTATCGGTCGA”: the binding signal turned out to be 6.67 log2 normalized intensity.

On to “TTTGGTGAGGCCCCAGTGTCAATTCTCATTGCCTAGGGAGATTAGAGTATCGGTCGA”, for which the binding signal is 1.82 log2 normalized intensity.

As for “GCTGTGCCGAGCCTGCAGGTGAATGGAAACGCCTAGGGAGATTAGAGTATCGGTCGA”, the binding signal was -0.549 log2 normalized intensity.

On to “TGATCCAGGGCAAAGGTCATAATTTGATCCGCCTAGGGAGATTAGAGTATCGGTCGA”, for which the binding signal is 6.34 log2 normalized intensity.

Regarding “GAGGGATTTTCAGTATACTGACTTATCAGGGCCTAGGGAGATTAGAGTATCGGTCGA”, the binding signal was 0.535 log2 normalized intensity.

In the case of “GGTGCTGATGTTAACACAAGTTATTACCGTGCCTAGGGAGATTAGAGTATCGGTCGA”, the binding signal was 1.03 log2 normalized intensity.

“ATTGGGATGGAGTAACTTGCTAAGTATAAAGCCTAGGGAGATTAGAGTATCGGTCGA”: the binding signal came out at -0.531 log2 normalized intensity.

Regarding “ACAGTTCTGATACATTGGACAACTGTACTTGCCTAGGGAGATTAGAGTATCGGTCGA”, the binding signal amounted to 2.1 log2 normalized intensity.

Regarding “TTATATCAGAGGAATGTCTGACCAACCTGTGCCTAGGGAGATTAGAGTATCGGTCGA”, the binding signal was 0.0786 log2 normalized intensity.

As for “AAGGTTGGTCTTAGGACCACATGAGTAAACGCCTAGGGAGATTAGAGTATCGGTCGA”, the binding signal is -0.756 log2 normalized intensity.

On to “GGAGTTGGAACGGGGGCAAGGGTCAGAGTAGCCTAGGGAGATTAGAGTATCGGTCGA”, for which the binding signal came out at 4.26 log2 normalized intensity.

For “GTCAAGTAGAGACCTGTCTTCCTGGTGACCGCCTAGGGAGATTAGAGTATCGGTCGA”, the binding signal amounted to 2.19 log2 normalized intensity.

Regarding “AGAGCACAACCTTTGGCCGTGCATGCTTGGGCCTAGGGAGATTAGAGTATCGGTCGA”, the binding signal is 1.84 log2 normalized intensity.

As for “TAGCACTTTGGACCTCCACTTTGGAGGGGGGCCTAGGGAGATTAGAGTATCGGTCGA”, the binding signal was 1.7 log2 normalized intensity.

As to “GTTATGAGTCTGTTGTCTAACATTTTTGACGCCTAGGGAGATTAGAGTATCGGTCGA”, the binding signal is 0.629 log2 normalized intensity.

Take “GATTTCATCTAAGGACAAACTTTGTCACTGGCCTAGGGAGATTAGAGTATCGGTCGA”: the binding signal was 1.15 log2 normalized intensity.

Take “TTCCCTAAGATTCTGGTCAAAGGTCAATGAGCCTAGGGAGATTAGAGTATCGGTCGA”: the binding signal was 7.36 log2 normalized intensity.

Take “CTTGGCTGTGCTGCCCTTTGCCCTTTGGGAGCCTAGGGAGATTAGAGTATCGGTCGA”: the binding signal amounted to 7.11 log2 normalized intensity.

For “CTTTCTCCTCCCCTCCCCTCCCCCCACTCAGCCTAGGGAGATTAGAGTATCGGTCGA”, the binding signal is 6.94 log2 normalized intensity.

Turning to “TCTTAGGAAAGAACAGGTCAAAGGTCAGTTGCCTAGGGAGATTAGAGTATCGGTCGA”, the binding signal was 9.13 log2 normalized intensity.

Turning to “CTTGTCTTATCAGCAGGGTCTTTTTGACCTGCCTAGGGAGATTAGAGTATCGGTCGA”, the binding signal was 4.38 log2 normalized intensity.

As to “TTTCTCCTCTCTGGGCTTCCATTGTGATTCGCCTAGGGAGATTAGAGTATCGGTCGA”, the binding signal was 1.02 log2 normalized intensity.

Turning to “GGGCTTTTGTCACATTCCAGACTTTGTACAGCCTAGGGAGATTAGAGTATCGGTCGA”, the binding signal was determined as 4.95 log2 normalized intensity.

Consider “TGTCTCCCTCTGCAGCAAAGTCCAGGCATAGCCTAGGGAGATTAGAGTATCGGTCGA”, for which the binding signal is 1.13 log2 normalized intensity.

Turning to “GTCAAATCACTGAAGCGACCCCTCGAGGCAGCCTAGGGAGATTAGAGTATCGGTCGA”, the binding signal came to 1.42 log2 normalized intensity.

Turning to “GGGTATGAATTTAACCTTTGCTCTCTGAAAGCCTAGGGAGATTAGAGTATCGGTCGA”, the binding signal was 5.68 log2 normalized intensity.

On to “CCTCCAGGCCCCAGCCACGCCCTCTAACCCGCCTAGGGAGATTAGAGTATCGGTCGA”, for which the binding signal was 2.92 log2 normalized intensity.

On to “CAGGGAGCCCTTATATCCACATGGGTCCAAGCCTAGGGAGATTAGAGTATCGGTCGA”, for which the binding signal was 2.29 log2 normalized intensity.

Turning to “GTCTGCCTGACTCCAGAGTCCAAACTGGGAGCCTAGGGAGATTAGAGTATCGGTCGA”, the binding signal is 2.17 log2 normalized intensity.

With “GCAGAAATCAACTGCCCTCTGCCTTTCAGGGCCTAGGGAGATTAGAGTATCGGTCGA”, the binding signal was determined as -0.661 log2 normalized intensity.

Regarding “CCATCCTACAGGGTATGAATTTAACCTTTGGCCTAGGGAGATTAGAGTATCGGTCGA”, the binding signal was determined as 4.2 log2 normalized intensity.

As to “AGAGCAAGGGTCAAGGGTCATTTGTTTTTAGCCTAGGGAGATTAGAGTATCGGTCGA”, the binding signal was 5.91 log2 normalized intensity.

On to “CCTCCTAATCACTGCCCTTTGGTGCCTCTTGCCTAGGGAGATTAGAGTATCGGTCGA”, for which the binding signal turned out to be 2.28 log2 normalized intensity.

Consider “CAAACAGCTTAGGGTTCAAACTCCAGCTCTGCCTAGGGAGATTAGAGTATCGGTCGA”, for which the binding signal is 3.29 log2 normalized intensity.

On to “TTGTTTAGGTACAAAGTCCATTGGAAGCCAGCCTAGGGAGATTAGAGTATCGGTCGA”, for which the binding signal was 5.82 log2 normalized intensity.

As to “GGCTTGTACCTTGACCTTCTCTGTTAACCCGCCTAGGGAGATTAGAGTATCGGTCGA”, the binding signal stood at 4.27 log2 normalized intensity.

Take “TTGGCAGATTAGATATATCTGTACTCAAACGCCTAGGGAGATTAGAGTATCGGTCGA”: the binding signal was found to be 1.27 log2 normalized intensity.

Turning to “CTTGACCTTTGATCCAGGCTCAGTGGGCGTGCCTAGGGAGATTAGAGTATCGGTCGA”, the binding signal turned out to be 4.91 log2 normalized intensity.

In the case of “GAGAAGTGAACTTTGCCCTCTCTTTCTGGAGCCTAGGGAGATTAGAGTATCGGTCGA”, the binding signal is 7.55 log2 normalized intensity.

Turning to “GAACAGGTCAAAGGTCAGTTTCTTTAAGACGCCTAGGGAGATTAGAGTATCGGTCGA”, the binding signal was determined as 7.04 log2 normalized intensity.

Take “TATACAAGAAAGAAAGAATGTTTGCTTCTGGCCTAGGGAGATTAGAGTATCGGTCGA”: the binding signal came out at -0.716 log2 normalized intensity.

Turning to “TGCACAACGACCCTTGCTCTGTTTTCTGACGCCTAGGGAGATTAGAGTATCGGTCGA”, the binding signal turned out to be 1.89 log2 normalized intensity.

For the sequence “TCAGCCTTAACTCAAAAGGCCAAAGTCCAAGCCTAGGGAGATTAGAGTATCGGTCGA”, the binding signal stood at 8.38 log2 normalized intensity.

“CCCCCACTGCCTGACCCCAAGTAATAGCCGGCCTAGGGAGATTAGAGTATCGGTCGA”: the binding signal turned out to be 5.25 log2 normalized intensity.

As for “AACTTTGCAGCAGATAATTACCTGGACTCTGCCTAGGGAGATTAGAGTATCGGTCGA”, the binding signal is 3.6 log2 normalized intensity.

Consider “ATCTCTAAGCTACTGAAAATGACCTTTGTTGCCTAGGGAGATTAGAGTATCGGTCGA”, for which the binding signal was determined as 6.11 log2 normalized intensity.

For “AGTGTAAATATTTGAGGACACAAAGTGGACGCCTAGGGAGATTAGAGTATCGGTCGA”, the binding signal was 2.09 log2 normalized intensity.

As to “GTCAAGCAATGATCTTCATGAACTTCTGTCGCCTAGGGAGATTAGAGTATCGGTCGA”, the binding signal was 1.26 log2 normalized intensity.

In the case of “GTATCTAATCTCAGATATGCTAATTAACCCGCCTAGGGAGATTAGAGTATCGGTCGA”, the binding signal came to 1.79 log2 normalized intensity.

Take “GGACTTGATCCAGGGCAAAGGTCATAATTTGCCTAGGGAGATTAGAGTATCGGTCGA”: the binding signal came to 6.98 log2 normalized intensity.

“GGAGGAGCTGTTTGACATCCAAAGTTTCCTGCCTAGGGAGATTAGAGTATCGGTCGA”: the binding signal was determined as 0.813 log2 normalized intensity.

Turning to “TTGTACTCAGTATGTGCTGACTGACTCCTGGCCTAGGGAGATTAGAGTATCGGTCGA”, the binding signal is 0.992 log2 normalized intensity.
